Assay results from PubChem BioAssay (NCI).
This is part of a sample that, as a whole, favours compounds with a hit. Of some 83,000 tested, about 20% had one in any assay.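 How to read the values: 0–100, growth inhibition (40 = 60% inhibited); 0, no net growth; -100 to 0, cell death (-40 = 40% of starting cells died; -100 = all dead).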 Calls of active or inactive are those of the source. How the source made its calls: active means growth percent below 10; inactive means the rest.

Key:
Assay in all cases: NCI-60 one-dose screen, 48 h (100 = growth as untreated, 0 = no growth, -100 = all killed)
NCI-H460 lung = conditions: 10 µM unless noted
A549/ATCC NSCLC = conditions: 10 µM unless noted
786-0 renal = conditions: 10 µM unless noted
COLO 205 colon = conditions: 10 µM
K-562 leukemia = conditions: 10 µM unless noted
MALME-3M melanoma = conditions: 10 µM unless noted
RXF 393 renal = conditions: 10 µM unless noted
SF-295 CNS = conditions: 10 µM unless noted
UACC-257 melanoma = conditions: 10 µM unless noted
SK-MEL-5 melanoma = conditions: 10 µM unless noted
LOX IMVI melanoma = conditions: 10 µM unless noted
UO-31 renal = conditions: 10 µM unless noted
CAKI-1 renal = conditions: 10 µM unless noted
A498 renal = conditions: 10 µM unless noted
HL-60(TB) leukemia = conditions: 10 µM unless noted
MOLT-4 leukemia = conditions: 10 µM
OVCAR-4 ovarian = conditions: 10 µM unless noted
OVCAR-3 ovarian = conditions: 10 µM unless noted
SW-620 colon = conditions: 10 µM unless noted
SK-MEL-2 melanoma = conditions: 10 µM unless noted

Measured: growth

O=C(O)CC(Br)C(=O)CBr (stereo not drawn)
inactive: NCI-H460 lung 108% | A549/ATCC NSCLC 99.9% | 786-0 renal 99.1% | COLO 205 colon 109% | K-562 leukemia 105% | MALME-3M melanoma 103% | RXF 393 renal 109% | SF-295 CNS 98.2% | UACC-257 melanoma 102% | SK-MEL-5 melanoma 106% | LOX IMVI melanoma 86.6% | UO-31 renal 86.1% | CAKI-1 renal 95.8% | A498 renal 104% | HL-60(TB) leukemia 105% | MOLT-4 leukemia 103% | OVCAR-4 ovarian 97.2% | OVCAR-3 ovarian 114% | SW-620 colon 103%

CCOc1ccc(C(O)CN(C)Cc2ccccc2)cc1Cl (stereo not drawn)
inactive: NCI-H460 lung 102% | A549/ATCC NSCLC 102% | 786-0 renal 100% | COLO 205 colon 105% | K-562 leukemia 92.5% | MALME-3M melanoma 104% | RXF 393 renal 90.5% | SF-295 CNS 96.1% | UACC-257 melanoma 108% | SK-MEL-5 melanoma 93.2% | LOX IMVI melanoma 98.6% | SK-MEL-2 melanoma 102% | UO-31 renal 85.5% | CAKI-1 renal 93.3% | A498 renal 90.5% | HL-60(TB) leukemia 103% | MOLT-4 leukemia 96.3% | OVCAR-4 ovarian 103% | OVCAR-3 ovarian 99.7% | SW-620 colon 98.5%

Cc1cc(N(CCCl)CCCl)ccc1C=Nc1ccc2ccccc2c1
active: CAKI-1 renal 1.75% | A498 renal -77.9%
inactive: NCI-H460 lung 26% | A549/ATCC NSCLC 69.8% | 786-0 renal 75.5% | COLO 205 colon 87.4% | K-562 leukemia 80.7% | MALME-3M melanoma 84.9% | RXF 393 renal 71.5% | UACC-257 melanoma 37.8% | SK-MEL-5 melanoma 74.6% | LOX IMVI melanoma 82.8% | SK-MEL-2 melanoma 145% | UO-31 renal 50.8% | HL-60(TB) leukemia 46% | MOLT-4 leukemia 43.7% | OVCAR-4 ovarian 83.5% | OVCAR-3 ovarian 85.7% | SW-620 colon 84.9%
